Among the test systems are T-47D breast; BT-549 breast; MDA-MB-435 melanoma; SW-620 colon; MCF7 breast; HCT-116 colon; KM12 colon; HCC-2998 colon.
Holding throughout (assay): NCI-60 one-dose screen, 48 h (100 = growth as untreated, 0 = no growth, -100 = all killed)
Holding throughout (details): 10 µM unless noted

Molecules are shown by their SMILES. Compounds without any hit were thinned out: in the full panel of roughly 83,000, 20% have a hit.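 The endpoint reported here, percent growth, reads 100 for growth as untreated, 0 for no net growth and -100 for all cells dead.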 Unmarked numbers belong to inactive results. The source made the active and inactive calls. How the source made its calls: active means growth percent below 10; inactive means the rest.

In the case of `O=Nc1c(-c2c(O)[nH]c3cc(Br)ccc23)[nH]c2ccccc12`, the growth in the experiment with T-47D breast is -31.1% (active); in the experiment on BT-549 breast, 40%; in the experiment on MDA-MB-435 melanoma, 31.4%; in the experiment on SW-620 colon it was -92.5% (active); in the experiment on MCF7 breast it was -40% (active); with HCT-116 colon it was -67.3% (active). Also, the growth in the experiment on KM12 colon was -89.9% (active).
Take `O=C(O)c1occ(Cl)c1Cl`: the growth in the experiment with T-47D breast is 103%; in the experiment on BT-549 breast, 130%; with MDA-MB-435 melanoma, 98.5%; with SW-620 colon, 104%; in the experiment on MCF7 breast it was 111%; in the experiment on HCT-116 colon it was 116%. Moreover, the growth is 104% in the experiment with HCC-2998 colon and 110% in the experiment on KM12 colon.
As for `CC(=O)CC(=O)OC/C=C(/C)CCC=C(C)C`, the growth with T-47D breast was 123%; in the experiment with BT-549 breast, 102%; in the experiment on MDA-MB-435 melanoma it was 114%; in the experiment on SW-620 colon, 105%; with MCF7 breast, 99.6%; in the experiment with HCT-116 colon it was 98.9%. The growth in the experiment with HCC-2998 colon was 97.2%; in the experiment on KM12 colon, 105%.
`COCC(=O)NNc1[nH]c(-c2ccc(OC)cc2)cc1C#N`: the growth in the experiment with T-47D breast is 106%; with BT-549 breast, 113%; in the experiment with MDA-MB-435 melanoma it was 102%; with SW-620 colon it was 114%; in the experiment on MCF7 breast, 108%; with HCT-116 colon it was 110%. Further, the growth in the experiment with HCC-2998 colon was 133%; in the experiment on KM12 colon, 104%.
Turning to `CCCCCCCCc1ccc(OCCOCC[N+](C)(C)CC)cc1` (tested in a mixture with another compound), the growth is 23.5% in the experiment with T-47D breast; 45.3% in the experiment with BT-549 breast; 15.3% with MDA-MB-435 melanoma; 46.4% with SW-620 colon; 20.3% in the experiment on MCF7 breast; 54.2% with HCT-116 colon. The growth in the experiment with HCC-2998 colon was 34.6%; in the experiment with KM12 colon, 18%.
Take `CCOc1ccc(Br)cc1/C=C(\C#N)c1ccc([N+](=O)[O-])cc1`: the growth with T-47D breast is 66.4%; in the experiment with BT-549 breast it was 96.5%; in the experiment with MDA-MB-435 melanoma, 85%; with SW-620 colon it was 86.6%; with MCF7 breast, 23.4%; in the experiment with HCT-116 colon, 67.9%. For the same compound, the growth in the experiment on KM12 colon is 94.5%.
On to `O=C(/C=C1\C(=O)N(Cc2ccc([N+](=O)[O-])cc2)c2ccccc21)c1ccc(OCCN2CCCCC2)cc1`, for which the growth with T-47D breast is -62.8% (active); in the experiment on BT-549 breast, -80% (active); in the experiment on MDA-MB-435 melanoma it was 22.5%; in the experiment on SW-620 colon it was -78.7% (active); in the experiment on MCF7 breast, -47.5% (active); in the experiment on HCT-116 colon it was -91.2% (active). The growth is 42.1% in the experiment on HCC-2998 colon and 3.66% (active) with KM12 colon.
Consider `Cn1cnc2nc[nH]c2c1=S`, for which the growth with T-47D breast is 96%; with BT-549 breast, 98.6%; in the experiment on MDA-MB-435 melanoma, 109%; in the experiment on SW-620 colon, 99.8%; in the experiment on MCF7 breast, 94.2%; in the experiment with HCT-116 colon, 106%. In addition, the growth is 102% in the experiment on HCC-2998 colon and 105% in the experiment with KM12 colon.
As for `OCCN1CCN(CC/C=C2/c3ccccc3Sc3ccc(C(F)(F)F)cc32)CC1`, the growth with T-47D breast is 62.5%; in the experiment on BT-549 breast it was 75.2%; in the experiment on MDA-MB-435 melanoma it was 35.2%; with SW-620 colon, 83.5%; in the experiment on MCF7 breast, 56.6%; with HCT-116 colon it was 41.5%. The values for the growth in the experiment with HCC-2998 colon and in the experiment on KM12 colon were 21.4% and 63.4%, respectively.
Turning to `COc1ccc(NC(=O)/C=C(C)/C=C/C=C(C)/C=C/C2=C(C)CCCC2(C)C)cc1`, the growth in the experiment on T-47D breast was 17.8%; with BT-549 breast, 96.2%; in the experiment on MDA-MB-435 melanoma, 95.7%; in the experiment with SW-620 colon, 69.3%; in the experiment on MCF7 breast it was 73.7%; in the experiment on HCC-2998 colon, 97.9%. In addition, in the experiment on KM12 colon, the growth is 88.9%.
As for `CCOC(=O)C1=C(C(F)(F)F)NC(=O)NC1CN1C(=O)c2ccccc2C1=O` (stereo not drawn), the growth in the experiment on T-47D breast is 111%; in the experiment with BT-549 breast it was 108%; in the experiment on MDA-MB-435 melanoma, 108%; in the experiment on SW-620 colon it was 105%; in the experiment on MCF7 breast, 108%; in the experiment with HCT-116 colon, 112%. The growth with HCC-2998 colon was 101%; in the experiment on KM12 colon, 115%.
Turning to `CC[n+]1c(C)ccc2cc(C)ccc21`, the growth was 91.3% in the experiment with T-47D breast; 95% with BT-549 breast; 118% in the experiment with MDA-MB-435 melanoma; 99.5% with SW-620 colon; 94.1% with MCF7 breast; 97.1% with HCT-116 colon. Also, in the experiment with KM12 colon, the growth is 80.7%.
For `CCCCCCCCCCCCCCCCCC(=O)Nc1ccc(O)cc1`, the growth in the experiment on T-47D breast is 93.6%; in the experiment on BT-549 breast it was 62.8%; in the experiment with MDA-MB-435 melanoma, 107%; with SW-620 colon, 98.6%; with MCF7 breast it was 98.9%; with HCT-116 colon, 106%. Moreover, the growth in the experiment with HCC-2998 colon was 120%; in the experiment with KM12 colon, 100%.
Consider `COc1ccc(Cn2cc3c(c2-c2ccc(OC)cc2)CCc2cnoc2-3)cc1`, for which the growth is 38.7% with T-47D breast; 30.3% in the experiment on BT-549 breast; -29.7% (active) with MDA-MB-435 melanoma; 22.6% with SW-620 colon; 4.23% (active) in the experiment on MCF7 breast; 4.82% (active) with HCT-116 colon. Also, the growth with HCC-2998 colon is -30.2% (active); in the experiment with KM12 colon it was 5.5% (active).

The record behind these values is PubChem BioAssay (NCI).
